FadD28 binding: M. tuberculosis FadD28 bisubstrate binding inhibition | FadD28 bisubstrate probe binding, fluorescence polarization | inhibition, % at 12.5 µM | actives 0.22% (n = 360,000) | AID 588549; in the data active = inhibition above about 8.5%, passing the limit was not always enough
Mtb bLac sens: beta-lactam sensitization of Mtb H37Rv; inhibition, % at 25 µM; actives 0.27% (n = 330,000); M. tuberculosis H37Rv growth with meropenem, percent inhibition; call rule not given here;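 also: growth measured after seven days incubation then overnight dye step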
GDH-TPI inh: inhibits GDH-TPI coupling enzymes, artifact for Mtb FBA screen. GDH-TPI coupled enzyme counterscreen, NADH absorbance. inhibition, % at 4.8 µM. actives 1.2% (n = 360,000); in the data active = inhibition above about 30%
Mtb FBA inh: inhibitors of M. tuberculosis fructose-bisphosphate aldolase; AID 588726; actives 2.3% (n = 360,000); inhibition, % at 1 µM; P9WQA3; purified M. tuberculosis FBA, fluorescence read-out; in the data active = inhibition above about 27%
UGM FP inh: Mtb UDP-galactopyranose mutase inhibition. P9WIQ1. purified UGM, fluorescence polarization probe displacement. inhibition, % at 10 µM. actives 0.06% (n = 320,000). AID 504406; in the data active = inhibition above about 10%, passing the limit was not always enough
Target sequence (P9WIQ1 whole entry, looked up): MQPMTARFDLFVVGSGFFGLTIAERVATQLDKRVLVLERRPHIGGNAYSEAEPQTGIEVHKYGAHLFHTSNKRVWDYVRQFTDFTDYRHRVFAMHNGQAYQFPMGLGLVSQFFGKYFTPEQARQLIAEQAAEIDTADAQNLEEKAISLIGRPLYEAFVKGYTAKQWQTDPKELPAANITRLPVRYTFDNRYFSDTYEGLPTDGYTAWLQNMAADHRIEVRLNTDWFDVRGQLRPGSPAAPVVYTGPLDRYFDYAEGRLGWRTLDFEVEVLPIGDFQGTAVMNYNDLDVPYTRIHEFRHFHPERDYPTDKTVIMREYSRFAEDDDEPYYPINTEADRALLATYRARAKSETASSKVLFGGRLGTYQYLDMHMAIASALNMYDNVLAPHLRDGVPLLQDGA
Rv3671c protease: Rv3671c (M. tuberculosis) protease inhibition; actives 0.048% (n = 320,000); inhibition, % at 5.96 µM; P9WHR9;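 also: extracellular domain of Rv3671c used as enzyme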
Rv3671c confirm: Rv3671c protease inhibition, confirmation. shares compounds with Rv3671c protease. inhibition, % at 5.96 µM. AID 2761. actives 40% (n = 140)
Hits are given with their value; 0 = inactive; ? = inconclusive; - = not tested or not shown; + = active, no number. A selection: hits, their analogues and other compounds. The true share with any hit is near 3.7%. Rule as the data show it, unless noted: active = inhibition above about 38%; inactive = the rest.

SMILES	FadD28 binding	Mtb bLac sens	GDH-TPI inh	Mtb FBA inh	UGM FP inh	Rv3671c protease	others
Cn1c(=O)c(NCCc2ccccc2)c2c3c(cccc31)C(=O)c1ccccc1-2	93.0	0	0	0	44.1	+	Rv3671c confirm=+
CCN1C(=O)C(CC(=O)Nc2ccc(F)cc2)N(CCc2ccc(OC)cc2)C1=S (stereo not drawn)	0	0	0	0	0	50.6	Rv3671c confirm=0
CCOC(=O)c1cc2c(=O)n3ccccc3nc2n(Cc2ccc(Cl)cc2)c1=N	0	-	0	0	-	-
CC(=O)Oc1ccc2occ(/C=N/c3cc(=O)[nH]c(=S)[nH]3)c(=O)c2c1	0	0	39	0	0	0
Cc1cccc(NC(=O)c2nc[nH]c2C(=O)N2CCC(C)CC2)c1	0	0	0	0	0	0
CC1(C(=O)NS(=O)(=O)c2cccc(C#N)c2)CCN1C(=O)Cc1ccc(-c2ccccc2)cc1 (stereo not drawn)	0	-	0	0	-	-
CN(C)C=NC(=O)/C(C#N)=C1\CCc2ccccc2N1	0	0	56	0	0	0
Cc1n[nH]c(=O)c2c(NC(=O)CSc3nc4ccccc4c(=O)n3CCCOC(C)C)oc(C)c12	0	0	0	0	0	92	Rv3671c confirm=0
O=C1CCCC2=C1C(c1ccc(Cl)cc1)C1C(=O)c3ccccc3C1=N2 (stereo not drawn)	?	0	0	0	0	39.8	Rv3671c confirm=0
CCN(CC)C(=S)SCC(=O)NC12CC3CC(CC(C3)C1)C2	0	0	0	0	0	150.7	Rv3671c confirm=0
COc1ccc(OC)c(-c2oc3ccccc3c(=O)c2O)c1	0	0	0	0	0	0
CCn1cc(C(=O)O)c(=O)c2cc(F)c(N3CCNCC3)cc21	0	0	0	55	-	0
CCNc1c2c3c(cccc3n(C)c1=O)C(=O)c1ccccc1-2	-	0	-	-	22	60	Rv3671c confirm=53
NC(=O)N/N=C/c1sc(=O)n(-c2ccccc2)c1Cl	0	0	0	0	0	0
Cc1c(O)c(CN(C)C)cc2c1oc(=O)c1ccccc12	0	0	0	0	0	0
CN(C)c1ccc(C=Nc2cnn(C)c2C(N)=O)cc1	0	0	35	0	0	0
CCCNC(=O)C1(C)CCN(C(=O)c2cccc(Cl)c2)C1 (stereo not drawn)	0	-	0	0	-	-
CC(C)NC(=O)NC(=O)COC(=O)/C=C/c1ccc2c(c1)OCO2	0	0	0	0	0	0
COCCCNC(=S)N/N=C/c1ccc(O)cc1	0	0	70	0	0	0
O=C(N/N=C/c1cc(Br)ccc1O)c1ccncc1	0	0	0	0	0	41	Rv3671c confirm=0
CCOc1ccc(-c2nnc(-c3cccs3)o2)cc1OCC	0	-	0	0	0	0
Cc1cccc(NC(=O)COC(=O)c2cccc(S(=O)(=O)N3CCCCCC3)c2)c1	10	0	0	0	0	0
Nc1ccc(Oc2ccc([N+](=O)[O-])cc2[N+](=O)[O-])cc1	0	0	33	0	0	0
Cc1ccc2ccccc2c1C(O)c1ncc(-c2ccc(C(F)(F)F)cc2)[nH]1 (stereo not drawn)	0	-	0	0	-	-
COc1ccc(OC)c(-c2c3cc(O)c(=O)cc-3oc3cc(O)c(O)cc23)c1	102	0	0	0	0	63	Rv3671c confirm=76
SMILES	FadD28 binding	Mtb bLac sens	GDH-TPI inh	Mtb FBA inh	UGM FP inh	Rv3671c protease	others
CC(=O)c1ccc(S(=O)(=O)Nc2cccc(-c3ccc4nncn4n3)c2)cc1	0	0	0	0	0	56	Rv3671c confirm=0
CCCn1c(=NC(=O)c2ccncc2)c(C#N)cc2c(=O)n3cccc(C)c3nc21	0	-	0	0	-	-
CN(C)CCCNC(=O)C[C@H]1C[C@H](C(=O)N2CCCCC2)[C@@]2(C)c3[nH]c4cc(CCC(=O)N(C)C)ccc4c3CCN2C1=O	0	-	0	0	-	-
O=c1oc(CCO)cc2ccc(-c3ccc4[nH]ccc4c3)cc12	0	0	0	0	0	0
Cc1ccc(N2C(=O)N(CC(=O)Nc3cc(F)ccc3C)C(=O)C2C)cc1 (stereo not drawn)	0	0	0	0	0	0
O=C(Nc1ccc(Cl)cc1)Nc1nnc(-c2ccncc2)s1	0	0	0	0	0	0
C#CCn1cc(/C=N/Nc2nc3ccccc3[nH]2)c2ccccc21	0	0	0	0	0	61.6	Rv3671c confirm=63.7
CC(NC(=O)CSc1ccc(S(=O)(=O)N2CCOCC2)cn1)c1ccc(Cl)cc1Cl (stereo not drawn)	0	-	0	0	-	-
CC(C)n1c(=N)c(C(=O)NCCc2ccccc2)cc2c(=O)n3ccccc3nc21	0	0	0	+	0	0
Cn1c(=O)c(NCCO)c2c3c(cccc31)C(=O)c1ccccc1-2	0	0	0	0	98	122	Rv3671c confirm=132
CCOc1ccc2c(CC)cc(=O)oc2c1OCC	0	0	0	0	0	0
C[N+](C)(C)c1ccc(/C=N/Nc2nc(Cl)c(C#N)c(Cl)c2Cl)cc1	0	0	37.5	0	0	0
COc1ccc(-c2oc(=O)c3cc(OC)c(OC)cc3c2C#CC2(O)CCCCC2)cc1	0	0	0	0	0	0
CCCCNc1c2c3c(cccc3n(C)c1=O)C(=O)c1ccccc1-2	0	0	0	0	27.7	42.7	Rv3671c confirm=57.1
Fc1ccc(/C=N/Nc2cc(N3CCOCC3)ncn2)cc1	0	0	0	0	0	0
COc1cnc(NS(=O)(=O)c2ccc(N)cc2)nc1	0	0	0	0	0	85	Rv3671c confirm=0
O=c1[nH]c2ccccc2nc1N1CCOCC1	0	0	0	0	0	0
CC1=NN(c2ccccc2)C(=O)/C1=C/c1c(O)n(-c2ccc(F)c(Cl)c2)[nH]c1=O	-	0	-	-	0	48.4	Rv3671c confirm=0
CCOC(=O)C1CCCN(C(=O)C2c3ccccc3Oc3ccccc32)C1 (stereo not drawn)	10.1	0	0	0	23.3	59.9	Rv3671c confirm=0
CN(CC(=O)Nc1ccc(OC(F)(F)F)cc1)C(=O)Cn1c(=O)cnc2ccccc21	0	0	0	0	0	0
CC1=C(C(N)=O)C(c2cccs2)n2nc(-c3cccc(C)c3)nc2N1 (stereo not drawn)	0	0	0	0	0	43	Rv3671c confirm=52
Cc1ccc(CNc2cnccn2)s1	0	0	0	0	0	0
O=C(N/N=C/c1cccnc1)c1cccc(NC(=O)c2cccc(Br)c2)c1	0	0	0	0	0	61	Rv3671c confirm=0
FC(F)(F)C(F)(F)C(F)(F)c1nc2nc(Cl)c(Cl)nc2[nH]1	0	-	34.2	0	-	-
O=c1oc(-c2ccc(Cl)cc2[N+](=O)[O-])nc2ccccc12	0	-	0	0	-	-
CC(=O)Oc1ccc2c(c1)Oc1cc(OC(C)=O)ccc1C21OC(=O)c2ccccc21	41	0	0	0	?	122	Rv3671c confirm=123
COCCNC(=O)C1(C)CCN(C(=O)/C=C/c2ccccc2)C1 (stereo not drawn)	0	-	0	0	-	-
COC(=O)Cc1[nH]nc2c1C(c1cc(OC)c(OC)c(OC)c1)C(C#N)=C(N)O2 (stereo not drawn)	0	0	0	0	0	40.0	Rv3671c confirm=0
COc1ccc(/C=C/c2c(-c3ccc(OC)cc3)oc3ccc(-c4ccc(OC)cc4)cc23)cc1	0	0	0	0	0	0

Assay outcomes from PubChem BioAssay.
